The text below walks through data of PubChem BioAssay (NCATS).

Assay [1] can be described thus: Cell Viability - MRC5 (AID 434; calls by dose curve;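 further: potency means the concentration at half of the fitted maximal effect; cells exposed to compound for 40 hours at 37 °C; potency reflects cytotoxicity seen as loss of intracellular ATP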). Conditions: MRC5 lung fibroblast viability, qHTS. A digest of the protocol: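 ATP luminescence read-out (CellTiter-Glo, 20 min RT) after 40 hr, 37 °C compound exposure of 1500 MRC5 cells/well. Data normalized to DMSO (basal) and 100 uM tamoxifen (100% inhibition); AC50 from standard Hill equation.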
For orientation: qHTS replaces the single test concentration by a dilution series.

Assay [2] is described as follows: Cell Viability - HUV-EC-C (AID 542).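 Further: cells exposed to compound for 40 hours; on the % scale 0 is the no-effect control and ±100 the full control effect; nearly all actives have a fitted effect of over 35% in size.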 To be noted: HUV-EC-C endothelial cell viability, qHTS; series mostly up to 92.2 µM. In short, it runs like this: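 Cells were seeded at 1000 per well and incubated 5 hr at 37 °C before compound addition. After 40 hr at 37 °C, CellTiter-Glo reagent was added for 20 min and luminescence read. AC50 values came from Hill-equation modelling.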

Assay [3] can be described thus: Cellular Toxicity (caspase-3) HepG2 (AID 654). Further: potency means the concentration at half of the fitted maximal effect.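 On caspase-3 activation: cells exposed to compound for 16 hours before reading; 0% = DMSO alone and 100% = caspase signal from 100 µM tamoxifen.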 To be noted: HepG2 caspase-3 activation, luminescence; series mostly up to 92.2 µM. In short, it runs like this: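 Caspase 3/7 activation in HepG2 is measured as rising luminescence after a 16 hr treatment at 37 °C. Values are scaled between DMSO basal and 100 uM tamoxifen, and AC50 is fitted with the Hill equation.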

A short description of assay [4]: Cellular Toxicity (caspase-3) HUV-EC-C (AID 656). Conditions: HUV-EC-C cells, caspase-3 activation (apoptosis); series mostly up to 92.2 µM. A digest of the protocol:
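Read-out: luminescence proportional to caspase 3/7 activity, measured 20 min after adding Caspase-Glo 3/7 reagent. Cells (HUV-EC-C) had received compound for 16 hr at 37°C. Increases relative to DMSO and 100 uM tamoxifen gave concentration-response AC50 values.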

Assay [5] can be described thus: Cellular Toxicity (caspase-3) MRC-5 (AID 659). Conditions: MRC-5 cells, luminescence, normalized: DMSO 0%, 10 µM staurosporine 100%; series mostly up to 91.7 µM. A digest of the protocol: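 MRC-5 fibroblasts, 1500/well; 16 h cpd, 37 °C; Caspase-Glo 3/7, 1 h RT; lumi read. Norm: DMSO = 0%, 10 uM staurosporine = 100%. Hill-fit AC50 from qHTS conc-response.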
The nature of assay [6]: Cellular Toxicity (caspase-3) SK-N-SH (AID 661). To be noted: SK-N-SH caspase-3 activation, qHTS, DMSO as zero, staurosporine as full; series mostly up to 91.7 µM. A digest of the protocol:
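Cells were seeded and incubated 5 hr at 37 °C, dosed with compound over a concentration range for 16 hr, then given Caspase-Glo 3/7 reagent for 1 hr at room temperature before luminescence reading.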

The nature of assay [7]: Cellular Toxicity (caspase-3) Hek293 (AID 664).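 Further: cells exposed to compound for 16 h at 37 °C before readout.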 Conditions: HEK293 caspase-3 activation, DMSO = 0%, 100 µM tamoxifen = 100%; at 92.2 µM (top of the series). In short, it runs like this:
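qHTS, HEK293 (human embryonic kidney), 16 h cpd exposure in complete medium. Caspase-3/7 activation = luminescence increase; normalized to DMSO/100 uM tamoxifen; Hill-fit AC50.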

A short description of assay [8]: Cellular Toxicity (caspase-3) N2a (AID 665).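 Further: compound exposure lasted 16 h at 37 °C before readout.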 Conditions: N2a cells, luminescence, normalized: DMSO 0%, 10 µM staurosporine 100%; series mostly up to 92.2 µM. In short, it runs like this:
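Caspase-3/7 activation, measured as increased luminescence from aminoluciferin release, is quantified in mouse N2a cells exposed to compounds for 16 h. Values are normalized to DMSO and 10 uM staurosporine, with AC50 derived by Hill modelling.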

A short description of assay [9]: Cellular Toxicity (caspase-3) NIH 3T3 (AID 666).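 Further: caspase signal read after 16 h compound exposure; 0% = DMSO basal and 100% = 100 µM tamoxifen stimulation.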 Conditions: NIH 3T3 caspase-3 activation, apoptosis/toxicity, 0% DMSO, 100% is 100 µM tamoxifen; series mostly up to 92.2 µM. A digest of the protocol:
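Cells were plated at 1000 per well and incubated 5 hr at 37°C, then compound was added for 16 hr. Caspase-Glo 3/7 reagent followed for 20 min at room temperature before luminescence was read.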

Assay [10] in a line: Cellular Toxicity (caspase-3) Renal Proximal Tubule (AID 667).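 Further: cells exposed to compound for 16 hours at 37 °C before detection.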 To be noted: renal proximal tubule cells, primary cells freshly taken from rat; Potency: caspase-3 activation; series mostly up to 91.7 µM. In short, it runs like this:
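In qHTS format, rat primary proximal tubule cells seeded at 1000 per well are exposed to compounds for 16 hours at 37 °C. An increase in Caspase-Glo 3/7 luminescence indicates caspase activation.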

Assay [11] in a line: MultiTox-Fluor Cytotoxicity Assay - LYMP1-001 - Dead Cells (AID 946).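 Further: 0% = DMSO and 100% = tetraoctylammonium bromide.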 Conditions: LYMP1-001 lymphoblastoid cells, dead-cell protease fluorescence; series mostly up to 92.2 µM. In short, it runs like this:
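LYMP1-001 lymphoblastoid cells (2500/well) treated 16 h at 37 C. Dead-cell protease cleavage of bis-AAF-R110 read at Ex/Em 485/520. Normalized to DMSO and 15 uM tetraoctylammonium bromide; AC50 from Hill fits.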

Assay [12] can be described thus: MultiTox-Fluor Cytotoxicity Assay - LYMP1-003 - Dead Cells (AID 961). Further: nearly all actives have a fitted effect of over 70% in size. Further: potency means the concentration at half of the fitted maximal effect. To be noted: LYMP1-003 lymphoblastoid cells, dead-cell protease fluorescence; series mostly up to 92.2 µM. A digest of the protocol:
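LYMP1-003 human lymphoblastoid cells (2500/well) exposed to compound 16 h at 37 C in complete medium; dead-cell protease read with bis-AAF-R110 fluorescence (Ex/Em 485/520) after 60 min at room temperature. Normalized to DMSO and 15 uM tetraoctylammonium bromide; AC50 from Hill fit.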

Assay [13] can be described thus: MultiTox-Fluor Cytotoxicity Assay - LYMP1-003 - Live Cells (AID 962). Further: potency means the concentration at half of the fitted maximal effect. To be noted: LYMP1-003 lymphoblastoid cells, MultiTox-Fluor live-cell protease fluorescence; series mostly up to 92.2 µM. In short, it runs like this: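 Acute cytotoxicity is scored as a drop in live-cell protease activity in human lymphoblastoid LYMP1-003 cells after 16 hr compound exposure at 37 C. AC50 values come from Hill-equation modelling of concentration-response data.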

Assay [14] can be described thus: Cell Viability - LYMP1-003 - Assay at 24 hr (AID 963).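 Further: plate controls were DMSO only for no effect and tetraoctylammonium bromide positive control for full effect.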 Conditions: LYMP1-003 lymphoblastoid cell viability; series mostly up to 92.2 µM. In short, it runs like this: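 Cytotoxicity is scored as a concentration-dependent fall in ATP-linked luciferase signal in human lymphoblastoid LYMP1-003 cells treated 24 hr at 37 C in complete culture medium.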
Assay [15] can be described thus: Cell Viability - LYMP1-002 - Assay at 24 hr (AID 993). Further: on the % scale 0 is the no-effect control and ±100 the full control effect. To be noted: LYMP1-002 lymphoblastoid cells viability; series mostly up to 92.2 µM. In short, it runs like this: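 Acute toxicity is measured as concentration-dependent loss of cellular ATP in a human lymphoblastoid line (Coriell LYMP1-002) after 24 h treatment in complete medium. ATP is quantified by luciferase luminescence and AC50 derived by Hill modelling.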

A short description of assay [16]: qHTS Assay for Identification of Small Molecule Inducers of Hypoxia Response (AID 2120; active means well fitted curve in the direction sought with a large enough effect in the signal ratio, with a control signal flat, not every such curve was filed as active; the % refers to the signal ratio; further: 0% is about no effect). Conditions: hypoxia response reporter cells, beta-lactamase ratio readout; series mostly up to 104 µM. A digest of the protocol: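 Cell-based qHTS for reporter induction: hypoxia response element controlled beta-lactamase in ME-180 cells. Compounds incubated 17 h at 37 degrees C; activity from blue/green (460/530 nm) ratio, inducers ranked by AC50.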

Assay [17] addresses Peroxisome proliferator-activated receptor alpha (Homo sapiens) (UniProt Q07869). Nature of the assay: qHTS assay for small molecule agonists of the peroxisome proliferator-activated receptor alpha (PPARalpha) signaling pathway (AID 651778). Further: % of control where 0% means no effect. Conditions: PathHunter PPARalpha complementation, chemiluminescence, 6 h; max response: active compounds read high. A digest of the protocol: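 Enzyme-fragment complementation assay in which ligand-bound PPARalpha translocates and forms an active enzyme that generates chemiluminescence. Cells were plated overnight, exposed to compound for 6 hr at 37 C, and then given detection reagent for 60 min at room temperature.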

Assay [18] in a line: qHTS assay for small molecule agonists of the antioxidant response element (ARE) signaling pathway measured by Nrf2-dependant transcriptional activity - cell viability counter screen (AID 720653; active means well fitted curve in the direction sought with a large enough effect in the repeat runs; an effect the other way counts as inactive or inconclusive; further: potency means the concentration at half of the fitted maximal effect; on max response: on the % scale 0 is the no-effect control and ±100 the full control effect). Conditions: ARE-bla HepG2 viability, CellTiter-Glo ATP luminescence, 16 h; max response: active compounds read low. In short, it runs like this:
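ARE-bla HepG2 cells treated with compounds for 16 h at 37C; this counter screen measures viability as intracellular ATP by CellTiter-Glo luminescence after 30 min at room temperature.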

A short description of assay [19]: qHTS assay for cell viability of HEK293 cells (AID 743288). Further: nearly all actives have a fitted effect of over 50% in size. Further: potency means the concentration at half of the fitted maximal effect. On max response: on the % scale 0 is the no-effect control and ±100 the full control effect. Conditions: ATP luminescence (CellTiter-Glo), 18 h; max response: active compounds read low. In short, it runs like this:
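Quantitative high-throughput screen: compounds were pinned onto parental HEK293 cells (2,000 per well) after a minimum 5 h settling at 37 C, incubated 18 h at 37 C, and intracellular ATP measured by luciferase luminescence.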

A short description of assay [20]: qHTS assay for cell viability of the p53RE-bla HCT-116 cell line (AID 743292). Further: on the % scale 0 is the no-effect control and ±100 the full control effect; nearly all actives have a fitted effect of over 55% in size. To be noted: p53RE-bla HCT-116 viability, ATP luminescence, 16 h; series mostly up to 95 µM. In short, it runs like this:
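HCT-116 p53RE-bla cells seeded 4,000/well; 5 h at 37 C; compound (DMSO) added; 16 h at 37 C; CellTiter-Glo added, 30 min RT; luminescence read.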

SMILES strings stand for the structures. Several values for one entry are separate records, joined by “and”; a condition that tells them apart may be missing. Identical values can stand only once. Unmarked numbers belong to inactive results. Results filed as inconclusive are left out. Activity calls are given as the source filed them. Unless noted, the call rests on the fitted dose curve; in most records, active means well fitted curve in the direction sought with a large enough effect; inconclusive means small, poorly fitted or top-dose-only effect, or another doubt; inactive means no such curve, though single readings can be large; an effect the other way counts as inactive or inconclusive.

Sequence of Peroxisome proliferator-activated receptor alpha (Homo sapiens) (Q07869 whole entry, looked up, the tested form may be a part): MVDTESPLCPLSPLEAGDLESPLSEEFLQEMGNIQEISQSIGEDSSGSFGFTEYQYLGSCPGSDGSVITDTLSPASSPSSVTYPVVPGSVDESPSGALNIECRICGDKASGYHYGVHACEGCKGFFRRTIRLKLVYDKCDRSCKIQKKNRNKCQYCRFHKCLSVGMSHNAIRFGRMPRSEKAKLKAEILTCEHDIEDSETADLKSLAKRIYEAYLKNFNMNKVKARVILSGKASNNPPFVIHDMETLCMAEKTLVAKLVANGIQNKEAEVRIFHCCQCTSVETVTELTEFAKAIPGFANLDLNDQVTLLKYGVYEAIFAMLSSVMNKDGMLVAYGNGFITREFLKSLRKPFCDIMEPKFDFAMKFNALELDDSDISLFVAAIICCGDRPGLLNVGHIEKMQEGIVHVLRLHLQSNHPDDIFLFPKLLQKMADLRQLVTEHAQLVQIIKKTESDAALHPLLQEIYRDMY

Regarding `CCOc1ccc2nc(N)sc2c1`, the Potency in assay [1] was more than 92 µM. Moreover, the Potency entry in assay [2], in assay [3], in assay [4], in assay [10], in [11] and in assay [12] was “inactive” throughout. The Potency entry in [13], in assay [14], in assay [15], in assay [16] and in assay [20] was “inactive” throughout. Moreover, the call in [5], in [6], in assay [8] and in assay [9] was inactive. The caspase-3 activation in assay [7] was 2.81%. Besides, the values for the max response in assay [17], in assay [18] and in assay [19] were -0.23%, -3.62% and -4.83%, respectively.
On to `O=C1OC(=O)c2ccccc21`, for which the Potency in assay [1] was more than 92 µM. Moreover, the Potency result in assay [2], in assay [3], in [4], in assay [10], in assay [11] and in [12] was “inactive” throughout. Besides, the Potency result in [13], in assay [14], in assay [15], in assay [16] and in assay [20] was “inactive” each time. In addition, the result in assay [5], in assay [6], in assay [8] and in assay [9] was inactive. Besides, the caspase-3 activation in [7] is 1.71%. Moreover, the max response in [17] is 5.7%; in assay [18], -7.68%; in [19], -11.3%.
Consider `Oc1c(Cl)cc(Cl)c(Cl)c1Cl`, for which, in assay [1], the Potency was more than 92 µM. The Potency result in assay [2], in assay [3], in assay [4], in assay [10], in assay [11] and in [12] was “inactive” each time. In addition, the Potency entry in assay [13], in assay [14], in assay [15], in [16] and in assay [20] was “inactive” in each case. For the same compound, the compound was called inactive in [5], in [6], in [8] and in assay [9]. For the same compound, in [7], the caspase-3 activation is 1.49%. Also, the max response in assay [17] is 4.27%; in assay [18] it was -1.59% and 6.5%; in assay [19], -22.8% and -1.71%.
With `C[C@@H]1CC2(OC(O)[C@]3(C)O[C@H]23)O[C@H]2C[C@@]3(C)[C@@H]4CC[C@H]5C(C)(C)C(O[C@@H]6OC[C@@H](O)[C@H](O)[C@H]6O)CC[C@@]56C[C@@]46CC[C@]3(C)[C@@H]12` (some centres undefined), the Potency was more than 92 µM in assay [1], 31.6 µM (active) in [3], 70.8 µM (active) in [18] and 44.7 µM (active) in [19]. Also, the Potency result in assay [2], in assay [4], in assay [11], in [12], in [13] and in assay [14] was “inactive” in each case. Also, the Potency result in [16] and in assay [20] was “inactive” each time. The compound was classed as inactive in [8]. For the same compound, in assay [17], the max response is 6.75%.
With `C=CC(=O)OCCCCCCOC(=O)C=C`, the Potency was more than 92 µM in [1], 31.6 µM (active) in assay [12] and 50.1 µM (active) in assay [13]. Further, the Potency result in assay [2], in [3], in assay [4], in [10], in assay [16] and in [20] was “inactive” in each case. The call in [5], in [8] and in assay [9] was inactive. The max response in assay [17] is 0.65% and -0.822%; in assay [18] it was -16.8% and -7.99%; in assay [19], -28.7% and -17.5%.
As for `CCN(CC)c1ccc(N)cc1`, the Potency entry in assay [2], in assay [3], in assay [4], in [10], in assay [12] and in assay [13] was “inactive” throughout. Besides, the Potency entry in assay [14], in assay [15], in assay [16] and in assay [20] was “inactive” each time. Also, the call in assay [5], in assay [6], in assay [8] and in [9] was inactive. For the same compound, in [7], the caspase-3 activation was 18.6%. For the same compound, the max response in [17] is -0.774%.
In the case of `Oc1cc2c(cc1O)[C@H]1c3ccc(O)c(O)c3OC[C@@]1(O)C2`, the Potency was more than 92 µM in [1] and 50.1 µM (active) in assay [13]. In addition, the Potency entry in assay [3], in assay [4], in assay [10] and in assay [16] was “inactive” in each case. Besides, the outcome in [5], in assay [6], in assay [8] and in assay [9] was inactive. Also, the caspase-3 activation in [7] was 0.207%. The figures for the max response in assay [17], in assay [18] and in assay [19] were -1.65%, -29.6% and -28.5%, respectively.
